Data from the supplement of paper PMC3334620.
Over roughly 33,000 sequences, “E-score (-0.5 to 0.5)” has its median near -0.043; the highest 2% begin near 0.37. The full list was thinned out, with the highest values kept by preference.

Target: T1, Upc2 (UniProt Q12151)
T1 sequence: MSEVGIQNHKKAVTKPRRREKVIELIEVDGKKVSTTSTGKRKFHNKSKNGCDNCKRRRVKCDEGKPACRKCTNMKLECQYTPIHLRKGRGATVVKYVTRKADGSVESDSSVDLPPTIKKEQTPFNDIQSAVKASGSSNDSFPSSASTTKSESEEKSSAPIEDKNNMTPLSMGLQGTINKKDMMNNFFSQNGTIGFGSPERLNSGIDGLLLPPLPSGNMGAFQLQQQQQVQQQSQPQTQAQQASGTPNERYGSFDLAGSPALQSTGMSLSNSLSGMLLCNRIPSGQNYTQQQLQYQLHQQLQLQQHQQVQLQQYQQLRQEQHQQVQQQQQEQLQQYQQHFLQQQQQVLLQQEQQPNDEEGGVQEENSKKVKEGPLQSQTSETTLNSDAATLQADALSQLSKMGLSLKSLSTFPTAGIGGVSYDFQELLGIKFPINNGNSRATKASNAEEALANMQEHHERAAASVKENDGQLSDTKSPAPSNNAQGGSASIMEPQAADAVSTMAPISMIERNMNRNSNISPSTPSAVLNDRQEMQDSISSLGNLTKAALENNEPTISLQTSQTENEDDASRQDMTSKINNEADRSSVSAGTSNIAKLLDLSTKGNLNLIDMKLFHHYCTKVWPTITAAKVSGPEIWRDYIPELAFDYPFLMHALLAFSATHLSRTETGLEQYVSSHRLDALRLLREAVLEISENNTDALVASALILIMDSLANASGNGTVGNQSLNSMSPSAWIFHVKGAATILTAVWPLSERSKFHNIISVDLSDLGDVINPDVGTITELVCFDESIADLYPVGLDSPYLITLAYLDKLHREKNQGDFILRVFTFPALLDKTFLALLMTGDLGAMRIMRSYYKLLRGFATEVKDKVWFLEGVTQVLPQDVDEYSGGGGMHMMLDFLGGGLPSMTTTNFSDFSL
Test: PBM E-score (8-mer binding enrichment) (E-score (-0.5 to 0.5)); higher = stronger / more preferred TF binding
Conditions: protein concentration: 200 nM; construct: GST-full length
Method: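 Universal 'all 10-mer' protein binding microarrays (Agilent AMADID 015681) probed with GST-tagged S. cerevisiae TFs (full-length or DBD) made by in vitro transcription/translation (PURExpress), about 100-200 nM. Bound TF was detected with fluorescent anti-GST. Each ungapped 8-mer (which stands for itself and its reverse complement) is scored by the PBM enrichment score (E-score), a modified Wilcoxon-Mann-Whitney statistic from -0.5 to +0.5, computed with the Universal PBM Analysis Suite. Scale: above 0.35 generally sequence-specific binding.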

| Sequence | PBM E-score |
| --- | --- |
| CTGTTGGC | -0.209 |
| GGCTCGAA | -0.0434 |
| AAAAACTG | -0.0494 |
| ACGTCTTC | 0.0586 |
| ACTTATTC | -0.0293 |
| ACATCGTG | -0.0454 |
| ATCGTAAC | 0.372 |
| CCGTTTAC | 0.451 |
| CTACAACC | 0.0888 |
| GGTTTACA | -0.0166 |
| AATGTCGC | 0.0832 |
| CTAGCTTC | -0.105 |
| CGGTATAA | 0.267 |
| AATACGTC | 0.0421 |
| ACGTTCCA | 0.116 |
| ACTACGAT | 0.16 |
| ACACACTC | -0.042 |
| ATTTCTAA | -0.105 |
| CGGCGCTC | 0.16 |
| ATGCGACG | 0.306 |
| AGTGTACC | -0.0597 |
| AAACCTGT | 0.225 |
| AGTCGTTA | 0.317 |
| AGGAACGA | 0.449 |
| CGAACGCC | 0.0792 |

| Sequence | PBM E-score |
| --- | --- |
| TACGAGGA | 0.464 |
| GAATCTAA | 0.111 |
| GTATAAGA | 0.395 |
| GCAACTGA | 0.0086 |
| ACTGAACG | 0.395 |
| ACGTTTAG | 0.397 |
| GCGGTACA | -0.0545 |
| ATCGATCC | -0.00332 |
| AGTGCTAT | -0.0648 |
| CCCGTAGA | -0.00639 |
| CCTAGATA | -0.0107 |
| TCGTTCAA | 0.459 |
| CCTACGAC | 0.232 |
| ACTATCAG | -0.196 |
| ATTCGTAC | 0.452 |
| GGATTTAC | 0.00936 |
| CTGGTCAA | -0.17 |
| AAGCTGGT | -0.0392 |
| TAGAACCA | -0.0454 |
| CCCTACGG | -0.0948 |
| CAGAACGG | 0.139 |
| CTTCGTAC | 0.458 |
| CCGTCGTA | 0.457 |
| AACTATCA | 0.134 |
| ACACGACG | 0.267 |

| Sequence | PBM E-score |
| --- | --- |
| CGTTCAGA | 0.372 |
| CCGATACG | 0.392 |
| AAGTACGT | 0.154 |
| AGCCAATC | -0.0383 |
| AGGATAGG | -0.0689 |
| TCCGAACA | -0.0096 |
| AGTTCCAG | -0.188 |
| CCGAACCA | -0.127 |
| GCCGTTCA | 0.31 |
| CGTTCCAA | 0.329 |
| CGCATTTA | 0.0301 |
| AACGATGT | 0.388 |
| CCCGTAAA | 0.381 |
| ATTATAAC | -0.061 |
| AGAACGAG | 0.42 |
| CTTTACGC | 0.332 |
| TACGATCA | 0.422 |
| TCCACTCA | -0.17 |
| CATAGGTC | -0.0923 |
| GAAACAAA | 0.0262 |
| GTCGTAAC | 0.408 |
| CAAACGCA | 0.258 |
| CGCTTACA | 0.178 |
| ATTCAAAA | 0.0167 |
| CGCGTAAA | 0.354 |

| Sequence | PBM E-score |
| --- | --- |
| AACCTCGT | 0.372 |
| CATGGCTC | -0.0993 |
| GCAAGGAC | -0.135 |
| CGTATGAC | 0.42 |
| CCCCAACG | -0.107 |
| ATTTACGC | 0.154 |
| CATACAAG | -0.192 |
| CGTCGTAA | 0.457 |
| GCTTACTA | -0.0799 |
| CACGAGAA | 0.0693 |
| CTCGTTGC | 0.356 |
| CATTCACA | -0.114 |
| ACACGATG | 0.166 |
| ATACGGCG | 0.43 |
| ACGTAAGA | 0.146 |
| AGCAAGCT | -0.253 |
| CTTAACGA | 0.464 |
| CTTAGGCA | -0.361 |
| CTATCGTA | 0.43 |
| ATATACGG | 0.456 |
| CGTACGCC | 0.312 |
| AGTTTAAC | 0.174 |
| CGCACTAC | -0.0438 |
| CGTATAAA | 0.477 |
| AACGACGG | 0.437 |

| Sequence | PBM E-score |
| --- | --- |
| CAGATACG | 0.375 |
| AACGACAC | 0.428 |
| CCCTTATC | -0.205 |
| AGACGACG | 0.237 |
| AACACTGA | 0.0163 |
| GTCTCGAA | -0.0265 |
| CGGGAACC | -0.12 |
| GTAGTAGA | -0.0548 |
| CGTACAAG | 0.442 |
| CCTCAGCA | -0.21 |
| CACTGACG | -0.152 |
| AGAATAGC | -0.229 |
| ACTCGTGC | 0.0738 |
| ACGTCGTG | 0.0636 |
| CTTGATCA | -0.14 |
| AGGGAACC | -0.104 |
| GGTCGTCA | -0.0836 |
| AACTTTCC | -0.281 |
| CCCGCAAG | -0.239 |
| CAGAGATG | -0.222 |
| GTCGCTTA | 0.396 |
| CGTCGAAC | 0.0511 |
| ATAACGAC | 0.159 |
| CATCTAGA | 0.0683 |
| CCGTATGA | 0.392 |

| Sequence | PBM E-score |
| --- | --- |
| AGCCGAAG | -0.185 |
| ACGTATGA | 0.243 |
| AGCCGTAC | 0.346 |
| CGGTTTAG | 0.161 |
| ACAATGAT | -0.102 |
| CCACAGCG | -0.302 |
| ACGACGCC | 0.306 |
| ACCCTGGA | -0.0506 |
| ATGGGTTA | -0.00164 |
| ATCGATCG | 0.136 |
| GAACTGCA | -0.0845 |
| GATTCGCA | 0.131 |
| TGCGTAAA | 0.294 |
| GGATCGAA | 0.211 |
| CTCGTTAA | 0.466 |
| AGTACCTA | -0.109 |
| AACAATCA | -0.0313 |
| CTGTATAA | 0.156 |
| CTCAACAC | -0.0233 |
| GCTATGCC | -0.282 |
| GCCGTAGA | 0.189 |
| ACCTTGGG | -0.219 |
| CCACGATA | -0.0526 |
| GGCTATAC | 0.299 |
| GTGCTCGA | 0.0349 |

| Sequence | PBM E-score |
| --- | --- |
| AGAACGAA | 0.376 |
| ATCGGTCG | 0.197 |
| CTGTACGC | 0.375 |
| ACCGAAGT | 0.147 |
| ACTTACGC | -0.0998 |
| TCATACAA | 0.0325 |
| ACGTGCTA | 0.207 |
| ATATATCC | 0.0459 |
| CGGACTAC | -0.113 |
| GACTGGAC | -0.215 |
| ATTCCATC | 0.0445 |
| ATGTATAA | 0.0845 |
| ATCGACGA | -0.0697 |
| GCTTCGCA | 0.186 |
| CTGGGTAA | -0.00044 |
| TGTACGAA | 0.479 |
| ATGGTACA | -0.173 |
| AAATCGTG | 0.0785 |
| GTACGGAA | 0.377 |
| GAATTTGA | -0.0533 |
| AATGGTGT | -0.0602 |
| CAAAGAAC | -0.0158 |
